Experimental data from PMC7862700, “An all-to-all approach to the identification of sequence-specific readers for epigenetic DNA modifications on cytosine”.

Columns and labels:
Experiment in all cases: DAPPL (digital affinity profiling via proximity ligation, sequencing); 10 mM Tris-HCl pH 7.5, 50 mM NaCl, 1 mM DTT, 4% glycerol, room temperature, 30 min; GST-TFs on glutathione beads, 16-mer random dsDNA library, 0.1% formaldehyde crosslink after washing; high values mean tight binding
FLI1 = target: T1, FLI1 (Homo sapiens, UniProt Q01543 1-452); details: protein: recombinant; tags: N-terminal GST; dsDNA, one strand shown
T1 sequence: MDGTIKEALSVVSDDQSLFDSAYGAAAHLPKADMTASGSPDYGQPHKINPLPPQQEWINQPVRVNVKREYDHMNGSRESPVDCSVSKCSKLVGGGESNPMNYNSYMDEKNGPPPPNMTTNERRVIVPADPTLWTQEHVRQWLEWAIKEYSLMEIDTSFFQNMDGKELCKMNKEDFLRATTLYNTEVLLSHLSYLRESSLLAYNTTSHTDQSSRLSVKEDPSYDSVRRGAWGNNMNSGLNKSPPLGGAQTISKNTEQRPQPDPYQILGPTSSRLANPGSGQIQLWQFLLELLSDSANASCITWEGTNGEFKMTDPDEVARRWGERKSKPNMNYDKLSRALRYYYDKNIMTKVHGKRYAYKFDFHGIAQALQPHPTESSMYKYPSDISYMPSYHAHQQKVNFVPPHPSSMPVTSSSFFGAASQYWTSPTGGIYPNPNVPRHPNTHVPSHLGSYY
Outline: (§1)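 GST fusions of human transcription factors were expressed in yeast and captured with glutathione beads. Once given DNA barcodes and pooled alongside a tag-only sample, they were incubated for 30 min at room temperature with 200 nmole of a random double-stranded 16-mer DNA library in Tris/NaCl/DTT/glycerol buffer, then washed, crosslinked (0.1% formaldehyde), proximity-ligated, PCR-amplified and sequenced on an Illumina NextSeq500. The binding signal of each hexamer is its read frequency for a factor divided by its frequency for the tag-only sample.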

ELK1 = target: T2, ELK1 (Homo sapiens, UniProt P19419 1-428); details: protein: recombinant; tags: N-terminal GST; dsDNA, one strand shown
T2 sequence: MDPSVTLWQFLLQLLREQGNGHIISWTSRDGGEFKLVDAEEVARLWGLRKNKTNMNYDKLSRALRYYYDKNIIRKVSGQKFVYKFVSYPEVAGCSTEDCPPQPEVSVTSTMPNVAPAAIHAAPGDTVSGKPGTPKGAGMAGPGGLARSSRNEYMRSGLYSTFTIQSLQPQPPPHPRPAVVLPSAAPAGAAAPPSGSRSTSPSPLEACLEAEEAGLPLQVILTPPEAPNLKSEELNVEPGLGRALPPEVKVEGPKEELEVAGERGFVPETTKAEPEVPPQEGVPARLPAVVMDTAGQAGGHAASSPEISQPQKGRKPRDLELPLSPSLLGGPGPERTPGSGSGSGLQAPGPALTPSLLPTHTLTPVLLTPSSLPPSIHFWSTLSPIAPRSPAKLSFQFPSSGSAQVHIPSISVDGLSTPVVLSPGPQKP
Outline: as §1

GABPA = target: T3, GABPA (Homo sapiens, UniProt Q06546 1-454); details: protein: recombinant; tags: N-terminal GST; dsDNA, one strand shown
T3 sequence: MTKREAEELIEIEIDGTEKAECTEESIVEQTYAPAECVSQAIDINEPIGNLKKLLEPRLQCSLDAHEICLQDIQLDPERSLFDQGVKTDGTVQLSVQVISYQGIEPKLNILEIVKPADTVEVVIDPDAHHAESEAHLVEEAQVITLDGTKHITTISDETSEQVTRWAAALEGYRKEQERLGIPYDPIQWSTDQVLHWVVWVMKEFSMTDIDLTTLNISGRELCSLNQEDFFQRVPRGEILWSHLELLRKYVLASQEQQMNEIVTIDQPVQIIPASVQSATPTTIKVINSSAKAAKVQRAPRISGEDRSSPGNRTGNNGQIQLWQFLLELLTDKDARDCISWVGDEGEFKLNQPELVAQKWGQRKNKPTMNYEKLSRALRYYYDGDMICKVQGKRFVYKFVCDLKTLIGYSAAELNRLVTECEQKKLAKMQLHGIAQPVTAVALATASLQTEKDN
Outline: as §1

ERG = target: T4, ERG (Homo sapiens, UniProt P11308 1-479); details: protein: recombinant; tags: N-terminal GST; dsDNA, one strand shown
T4 sequence: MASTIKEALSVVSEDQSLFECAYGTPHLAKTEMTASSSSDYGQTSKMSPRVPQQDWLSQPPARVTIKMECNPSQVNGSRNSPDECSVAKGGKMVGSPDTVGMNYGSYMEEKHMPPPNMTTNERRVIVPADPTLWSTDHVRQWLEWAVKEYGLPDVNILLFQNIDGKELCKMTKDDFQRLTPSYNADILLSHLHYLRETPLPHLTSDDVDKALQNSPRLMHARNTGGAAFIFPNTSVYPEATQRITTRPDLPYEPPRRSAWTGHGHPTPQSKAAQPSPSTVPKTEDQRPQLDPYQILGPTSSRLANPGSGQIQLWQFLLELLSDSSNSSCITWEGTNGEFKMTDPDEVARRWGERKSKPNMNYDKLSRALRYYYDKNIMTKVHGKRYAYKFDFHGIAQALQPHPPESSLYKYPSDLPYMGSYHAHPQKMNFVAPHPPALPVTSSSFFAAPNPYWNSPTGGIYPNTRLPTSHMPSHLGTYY
Outline: as §1

ELF1 = ELF1 (Homo sapiens, UniProt P32519 1-619); details: protein: recombinant; tags: N-terminal GST; dsDNA, one strand shown
ELF1, sequence (P32519 whole entry): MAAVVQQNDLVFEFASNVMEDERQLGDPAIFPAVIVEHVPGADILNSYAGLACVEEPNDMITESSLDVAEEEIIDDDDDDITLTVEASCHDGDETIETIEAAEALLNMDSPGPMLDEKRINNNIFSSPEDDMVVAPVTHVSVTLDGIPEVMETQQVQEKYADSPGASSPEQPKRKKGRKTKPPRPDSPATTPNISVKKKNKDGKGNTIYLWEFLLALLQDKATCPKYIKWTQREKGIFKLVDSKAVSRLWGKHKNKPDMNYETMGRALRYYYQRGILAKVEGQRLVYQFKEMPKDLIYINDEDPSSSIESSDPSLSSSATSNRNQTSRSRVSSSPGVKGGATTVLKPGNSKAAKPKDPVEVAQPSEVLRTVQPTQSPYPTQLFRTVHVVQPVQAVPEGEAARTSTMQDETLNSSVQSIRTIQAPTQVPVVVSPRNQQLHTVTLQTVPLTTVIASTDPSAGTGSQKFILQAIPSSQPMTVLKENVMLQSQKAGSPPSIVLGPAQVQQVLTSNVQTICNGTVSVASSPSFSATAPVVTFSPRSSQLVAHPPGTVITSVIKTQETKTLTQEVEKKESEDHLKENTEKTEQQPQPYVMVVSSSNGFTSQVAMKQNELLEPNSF
Outline: as §1

EHF = target: T5, EHF (Homo sapiens, UniProt Q9NZC4 1-300); details: protein: recombinant; tags: N-terminal GST; dsDNA, one strand shown
T5 sequence: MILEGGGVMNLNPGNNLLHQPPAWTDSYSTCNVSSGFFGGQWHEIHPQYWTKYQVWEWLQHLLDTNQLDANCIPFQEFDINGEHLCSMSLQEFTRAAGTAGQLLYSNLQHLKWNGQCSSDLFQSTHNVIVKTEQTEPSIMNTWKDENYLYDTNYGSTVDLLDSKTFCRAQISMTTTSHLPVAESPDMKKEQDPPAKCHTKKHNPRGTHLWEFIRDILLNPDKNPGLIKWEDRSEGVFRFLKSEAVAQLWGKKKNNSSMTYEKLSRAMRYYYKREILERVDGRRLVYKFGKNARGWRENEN
Outline: as §1

SPI1 = SPI1 (Homo sapiens, UniProt P17947 1-270); details: protein: recombinant; tags: N-terminal GST; dsDNA, one strand shown
Outline: as §1

SPIB = SPIB (Homo sapiens, UniProt Q01892 1-262); details: protein: recombinant; tags: N-terminal GST; dsDNA, one strand shown
SPIB, sequence (Q01892 whole entry): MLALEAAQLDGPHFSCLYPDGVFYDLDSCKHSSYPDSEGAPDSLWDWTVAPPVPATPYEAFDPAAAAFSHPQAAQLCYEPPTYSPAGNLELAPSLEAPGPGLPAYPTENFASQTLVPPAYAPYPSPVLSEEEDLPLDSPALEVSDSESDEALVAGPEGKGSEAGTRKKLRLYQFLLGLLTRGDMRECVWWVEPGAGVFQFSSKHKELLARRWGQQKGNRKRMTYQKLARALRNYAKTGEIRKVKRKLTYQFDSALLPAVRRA
Outline: as §1

ELK3 = target: T6, ELK3 (Homo sapiens, UniProt P41970 1-407); details: protein: recombinant; tags: N-terminal GST; dsDNA, one strand shown
T6 sequence: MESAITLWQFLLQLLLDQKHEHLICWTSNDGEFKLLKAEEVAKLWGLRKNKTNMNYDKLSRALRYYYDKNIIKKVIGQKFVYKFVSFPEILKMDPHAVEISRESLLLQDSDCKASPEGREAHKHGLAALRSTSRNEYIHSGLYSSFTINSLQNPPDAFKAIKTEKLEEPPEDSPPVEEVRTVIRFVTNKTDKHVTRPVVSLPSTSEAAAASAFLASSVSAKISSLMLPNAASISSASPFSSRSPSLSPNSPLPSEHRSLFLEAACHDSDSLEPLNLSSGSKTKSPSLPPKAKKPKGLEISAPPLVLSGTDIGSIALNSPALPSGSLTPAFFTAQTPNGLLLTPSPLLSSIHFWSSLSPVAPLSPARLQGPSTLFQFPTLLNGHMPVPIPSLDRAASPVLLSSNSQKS
Outline: as §1

FEV = target: T7, FEV (Homo sapiens, UniProt Q99581 1-238); details: protein: recombinant; tags: N-terminal GST; dsDNA, one strand shown
T7 sequence: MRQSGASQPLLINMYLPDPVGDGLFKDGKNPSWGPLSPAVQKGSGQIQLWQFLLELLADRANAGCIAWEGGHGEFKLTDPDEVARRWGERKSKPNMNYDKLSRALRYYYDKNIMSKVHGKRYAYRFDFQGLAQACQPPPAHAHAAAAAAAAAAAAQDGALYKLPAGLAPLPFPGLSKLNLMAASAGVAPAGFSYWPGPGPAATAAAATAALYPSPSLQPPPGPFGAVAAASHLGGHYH
Outline: as §1

ETV5 = ETV5 (Homo sapiens, UniProt P41161 1-510); details: protein: recombinant; tags: N-terminal GST; dsDNA, one strand shown
ETV5, sequence (P41161 whole entry): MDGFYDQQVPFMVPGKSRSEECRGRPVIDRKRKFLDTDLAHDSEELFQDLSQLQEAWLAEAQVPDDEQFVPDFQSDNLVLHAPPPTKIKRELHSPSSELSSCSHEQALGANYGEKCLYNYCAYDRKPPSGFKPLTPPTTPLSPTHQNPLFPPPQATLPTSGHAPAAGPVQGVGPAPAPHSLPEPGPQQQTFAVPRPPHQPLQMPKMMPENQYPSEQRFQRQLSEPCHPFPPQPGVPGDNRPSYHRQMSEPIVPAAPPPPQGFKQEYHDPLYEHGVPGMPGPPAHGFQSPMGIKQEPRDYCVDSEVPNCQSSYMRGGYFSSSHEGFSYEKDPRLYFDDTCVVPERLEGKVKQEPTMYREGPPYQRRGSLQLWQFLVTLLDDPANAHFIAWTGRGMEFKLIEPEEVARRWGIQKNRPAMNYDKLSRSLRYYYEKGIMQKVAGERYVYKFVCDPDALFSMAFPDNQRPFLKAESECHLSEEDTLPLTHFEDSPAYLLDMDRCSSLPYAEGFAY
Outline: as §1

HSF1 = HSF1 (Homo sapiens, UniProt Q00613 1-529); details: protein: recombinant; tags: N-terminal GST; chain copies: 3; dsDNA, one strand shown
HSF1, sequence (Q00613 whole entry): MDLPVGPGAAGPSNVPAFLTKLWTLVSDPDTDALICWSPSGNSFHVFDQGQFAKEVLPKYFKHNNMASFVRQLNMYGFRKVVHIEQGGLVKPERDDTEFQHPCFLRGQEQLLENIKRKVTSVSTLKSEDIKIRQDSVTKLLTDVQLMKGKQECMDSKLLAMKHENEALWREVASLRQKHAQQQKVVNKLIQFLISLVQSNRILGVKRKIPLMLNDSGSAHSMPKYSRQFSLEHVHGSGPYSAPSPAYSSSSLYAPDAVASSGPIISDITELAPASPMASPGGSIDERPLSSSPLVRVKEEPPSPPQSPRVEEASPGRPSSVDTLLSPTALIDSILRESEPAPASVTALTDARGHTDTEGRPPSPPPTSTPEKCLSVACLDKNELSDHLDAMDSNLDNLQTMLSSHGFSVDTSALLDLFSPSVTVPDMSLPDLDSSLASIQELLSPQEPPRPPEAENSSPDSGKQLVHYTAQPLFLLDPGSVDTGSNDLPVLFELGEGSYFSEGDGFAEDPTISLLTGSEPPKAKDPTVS
Outline: as §1

SPIC = target: T8, SPIC (Homo sapiens, UniProt Q8N5J4 1-248); details: protein: recombinant; tags: N-terminal GST; dsDNA, one strand shown
T8 sequence: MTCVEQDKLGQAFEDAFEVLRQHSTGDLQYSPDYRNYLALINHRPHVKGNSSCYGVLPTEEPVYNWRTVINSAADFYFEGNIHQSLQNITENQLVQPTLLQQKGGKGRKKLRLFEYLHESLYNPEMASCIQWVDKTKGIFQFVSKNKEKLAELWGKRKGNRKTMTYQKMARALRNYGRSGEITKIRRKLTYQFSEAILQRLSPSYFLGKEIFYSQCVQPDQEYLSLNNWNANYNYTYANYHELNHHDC
Outline: as §1

ELF4 = ELF4 (Homo sapiens, UniProt Q99607 1-663); details: protein: recombinant; tags: N-terminal GST; dsDNA, one strand shown
ELF4, sequence (Q99607 whole entry): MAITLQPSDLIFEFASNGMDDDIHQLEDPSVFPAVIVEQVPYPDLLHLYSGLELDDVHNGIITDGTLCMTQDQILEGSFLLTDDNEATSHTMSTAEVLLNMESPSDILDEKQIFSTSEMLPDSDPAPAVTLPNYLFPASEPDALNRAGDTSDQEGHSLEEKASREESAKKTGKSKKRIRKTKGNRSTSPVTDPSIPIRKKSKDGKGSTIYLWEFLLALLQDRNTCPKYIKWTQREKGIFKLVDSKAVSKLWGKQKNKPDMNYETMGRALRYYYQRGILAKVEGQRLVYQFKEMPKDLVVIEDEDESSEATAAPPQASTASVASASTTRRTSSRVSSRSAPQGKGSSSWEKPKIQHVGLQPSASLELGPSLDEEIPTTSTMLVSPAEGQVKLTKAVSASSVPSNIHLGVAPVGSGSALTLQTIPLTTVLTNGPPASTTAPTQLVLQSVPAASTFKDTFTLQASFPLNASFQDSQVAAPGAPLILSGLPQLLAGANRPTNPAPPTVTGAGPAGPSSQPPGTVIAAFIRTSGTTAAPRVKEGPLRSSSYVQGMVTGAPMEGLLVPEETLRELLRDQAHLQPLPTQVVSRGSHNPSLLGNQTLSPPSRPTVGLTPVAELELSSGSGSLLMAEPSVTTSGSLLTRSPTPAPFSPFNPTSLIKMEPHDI
Outline: as §1

ELK4 = target: T9, ELK4 (Homo sapiens, UniProt P28324-2 1-405); details: protein: recombinant; tags: N-terminal GST; dsDNA, one strand shown
T9 sequence: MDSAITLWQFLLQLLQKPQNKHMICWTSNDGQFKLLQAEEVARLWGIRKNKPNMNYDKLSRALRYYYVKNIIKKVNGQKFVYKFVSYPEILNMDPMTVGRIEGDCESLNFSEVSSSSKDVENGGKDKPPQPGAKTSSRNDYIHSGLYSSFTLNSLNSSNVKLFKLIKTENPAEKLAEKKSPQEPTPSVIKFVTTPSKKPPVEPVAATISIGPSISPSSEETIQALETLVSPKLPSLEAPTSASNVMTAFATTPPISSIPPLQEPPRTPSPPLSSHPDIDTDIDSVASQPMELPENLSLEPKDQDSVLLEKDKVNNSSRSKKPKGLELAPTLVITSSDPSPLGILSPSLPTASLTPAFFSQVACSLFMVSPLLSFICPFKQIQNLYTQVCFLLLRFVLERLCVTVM
Outline: as §1

ETV2 = target: T10, ETV2 (Homo sapiens, UniProt O00321 1-342); details: protein: recombinant; tags: N-terminal GST; dsDNA, one strand shown
T10 sequence: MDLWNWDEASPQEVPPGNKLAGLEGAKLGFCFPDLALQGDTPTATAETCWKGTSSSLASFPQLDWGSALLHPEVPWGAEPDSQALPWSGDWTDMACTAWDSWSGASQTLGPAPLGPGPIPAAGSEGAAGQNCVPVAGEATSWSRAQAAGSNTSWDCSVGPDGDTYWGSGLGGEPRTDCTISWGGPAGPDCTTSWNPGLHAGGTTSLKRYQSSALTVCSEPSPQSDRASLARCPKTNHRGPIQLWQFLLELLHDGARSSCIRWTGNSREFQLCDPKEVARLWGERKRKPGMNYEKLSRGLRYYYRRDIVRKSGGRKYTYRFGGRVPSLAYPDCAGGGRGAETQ
Outline: as §1

ELF3 = target: T11, ELF3 (Homo sapiens, UniProt P78545 1-371); details: protein: recombinant; tags: N-terminal GST; dsDNA, one strand shown
T11 sequence: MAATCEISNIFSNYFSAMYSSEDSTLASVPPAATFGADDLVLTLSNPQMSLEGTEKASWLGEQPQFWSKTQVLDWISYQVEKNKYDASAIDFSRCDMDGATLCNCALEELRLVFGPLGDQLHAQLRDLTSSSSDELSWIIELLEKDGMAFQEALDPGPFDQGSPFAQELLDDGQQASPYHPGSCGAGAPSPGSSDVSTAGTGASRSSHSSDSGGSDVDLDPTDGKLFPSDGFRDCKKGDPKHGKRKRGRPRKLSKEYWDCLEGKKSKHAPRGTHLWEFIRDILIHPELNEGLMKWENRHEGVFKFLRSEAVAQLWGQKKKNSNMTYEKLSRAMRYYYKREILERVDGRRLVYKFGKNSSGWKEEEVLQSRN
Outline: as §1

CRX = CRX (Homo sapiens, UniProt O43186 1-299); details: protein: recombinant; tags: N-terminal GST; dsDNA, one strand shown
CRX, sequence (O43186 whole entry): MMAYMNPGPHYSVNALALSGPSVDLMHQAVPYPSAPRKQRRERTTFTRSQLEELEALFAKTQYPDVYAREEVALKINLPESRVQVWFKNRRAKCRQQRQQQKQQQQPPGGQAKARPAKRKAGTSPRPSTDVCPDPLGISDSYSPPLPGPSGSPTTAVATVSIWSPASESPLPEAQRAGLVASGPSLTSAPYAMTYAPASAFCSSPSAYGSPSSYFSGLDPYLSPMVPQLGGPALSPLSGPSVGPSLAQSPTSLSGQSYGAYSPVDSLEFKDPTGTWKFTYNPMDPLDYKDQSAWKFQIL
Outline: as §1

ETV1 = ETV1 (Homo sapiens, UniProt P50549 1-477); details: protein: recombinant; tags: N-terminal GST; dsDNA, one strand shown
ETV1, sequence (P50549 whole entry): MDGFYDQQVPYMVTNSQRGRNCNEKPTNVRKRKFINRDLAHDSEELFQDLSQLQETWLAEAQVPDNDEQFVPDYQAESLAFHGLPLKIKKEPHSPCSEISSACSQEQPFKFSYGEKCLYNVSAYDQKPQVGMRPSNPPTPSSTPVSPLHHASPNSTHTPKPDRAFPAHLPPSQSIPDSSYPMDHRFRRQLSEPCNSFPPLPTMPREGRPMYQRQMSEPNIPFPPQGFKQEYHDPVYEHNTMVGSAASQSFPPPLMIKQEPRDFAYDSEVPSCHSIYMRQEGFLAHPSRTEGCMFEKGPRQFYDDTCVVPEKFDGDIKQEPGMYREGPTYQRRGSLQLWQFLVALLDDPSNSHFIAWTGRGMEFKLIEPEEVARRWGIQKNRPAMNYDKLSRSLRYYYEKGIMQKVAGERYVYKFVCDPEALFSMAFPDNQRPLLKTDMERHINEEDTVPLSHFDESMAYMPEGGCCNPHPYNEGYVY
Outline: as §1

TTCCCC was tested. Which binding signal (FLI1) did it give?
Its binding signal is 1.74 fold enrichment (6-mer frequency, TF over GST control).

And the binding signal (ELK1)?
The binding signal was 1.58 fold enrichment (6-mer frequency, TF over GST control).

What about the binding signal (GABPA) of the same sequence?
The binding signal was 1.71 fold enrichment (6-mer frequency, TF over GST control).

What about the binding signal (ERG) of the same sequence?
Its binding signal is 1.67 fold enrichment (6-mer frequency, TF over GST control).

What about the binding signal (ELF1) of the same sequence?
Its binding signal is 1.72 fold enrichment (6-mer frequency, TF over GST control).

And the binding signal (EHF)?
Its binding signal is 1.68 fold enrichment (6-mer frequency, TF over GST control).

What about the binding signal (SPI1) of the same sequence?
The binding signal was 2.54 fold enrichment (6-mer frequency, TF over GST control).

And the binding signal (SPIB)?
Its binding signal is 1.66 fold enrichment (6-mer frequency, TF over GST control).

What about the binding signal (ELK3) of the same sequence?
Its binding signal is 1.61 fold enrichment (6-mer frequency, TF over GST control).

And the binding signal (FEV)?
The binding signal was 1.64 fold enrichment (6-mer frequency, TF over GST control).

What about the binding signal (ETV5) of the same sequence?
Its binding signal is 1.71 fold enrichment (6-mer frequency, TF over GST control).

What about the binding signal (HSF1) of the same sequence?
The binding signal was 1.42 fold enrichment (6-mer frequency, TF over GST control).

What about the binding signal (SPIC) of the same sequence?
Its binding signal is 1.87 fold enrichment (6-mer frequency, TF over GST control).

What about the binding signal (ELF4) of the same sequence?
The binding signal was 1.78 fold enrichment (6-mer frequency, TF over GST control).

And the binding signal (ELK4)?
The binding signal was 1.48 fold enrichment (6-mer frequency, TF over GST control).

What about the binding signal (ETV2) of the same sequence?
Its binding signal is 1.8 fold enrichment (6-mer frequency, TF over GST control).

What about the binding signal (ELF3) of the same sequence?
Its binding signal is 1.64 fold enrichment (6-mer frequency, TF over GST control).

What about the binding signal (CRX) of the same sequence?
Its binding signal is 1.44 fold enrichment (6-mer frequency, TF over GST control).

What about the binding signal (ETV1) of the same sequence?
The binding signal was 1.69 fold enrichment (6-mer frequency, TF over GST control).
